PubChem BioAssay (Tox21)
Records with an inconclusive call do not appear. The source made the active and inactive calls. Unless noted, calls follow the shape of the dose curve; as a rule, active = well fitted curve in the direction sought with a large enough effect in the repeat runs; inconclusive = weak or mixed curves; inactive = no such curve, though single readings can be large; an effect the other way counts as inactive or inconclusive.

Legend:
[1] = qHTS assay to test for compound auto fluorescence at 535 nm (green) in HEK293 cells (AID 720680)
[2] = qHTS assay to test for compound auto fluorescence at 460 nm (blue) in HEK293 cell free culture (AID 720681)
How it was run: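 Blue fluorescence (Ex 405/Em 460 nm, triamterene-equivalent) was read immediately after pin transfer of compound or DMSO into medium (DMEM, 10% FBS) without cells.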

[3] = qHTS assay to test for compound auto fluorescence at 535 nm (green) in HEK293 cell free culture (AID 720682)
How it was run: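 Each library compound, or DMSO control, is added by pintool to medium alone, comprising DMEM and 10% FBS. Emission at 535 nm following 485 nm excitation is quantified against fluorescein.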

[4] = qHTS assay to test for compound auto fluorescence at 590 nm (red) in HEK293 cell free culture (AID 720683)
How it was run: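 Red-channel autofluorescence of compounds in culture medium (DMEM, 10% FBS), no cells, measured at 540/590 nm. Rose Bengal sodium is the reference fluorophore for equivalence.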

[5] = qHTS assay to test for compound auto fluorescence at 590 nm (red) in HepG2 cell free culture (AID 720684)
How it was run: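 No cells present: MEM + 10% FBS only. Compound pinned in, red label read (540/590 nm). Activity = fluorescence equivalent to Rose Bengal sodium.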

[6] = qHTS assay to test for compound auto fluorescence at 460 nm (blue) in HepG2 cell free culture (AID 720685)
How it was run: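 Cell-free plates of MEM plus 10% FBS received 23 nL compound or DMSO vehicle; blue-channel (405/460 nm) intensity scored against triamterene as reference fluorophore.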

[7] = qHTS assay to test for compound auto fluorescence at 535 nm (green) in HepG2 cell free culture (AID 720686)
[8] = qHTS assay to test for compound auto fluorescence at 460 nm (blue) in HepG2 cells (AID 720687)
How it was run: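 Blue-channel autofluorescence (Ex/Em 405/460 nm, triamterene-equivalent) was measured after 1 hr compound exposure at 37 C, 5% CO2. Cells were HepG2, plated overnight at 37 C in MEM plus 10% FBS.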

[9] = target: Glucocorticoid receptor (Homo sapiens) (UniProt P04150); assay: qHTS assay to identify small molecule agonists of the glucocorticoid receptor (GR) signaling pathway (AID 720691; active = well fitted activation curve with a large enough effect in the signal ratio in the repeat runs, not every such curve was filed as active; the % refers to the signal ratio; also: potency is read from the fitted curve at half-maximal effect)
How it was run: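 Compounds in DMSO, alongside positive controls, were added to GR-bla HeLa reporter cells and incubated 18 h at 37 C; GRE-driven beta-lactamase was detected by fluorescence after 2 h with FRET substrate at room temperature.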

[10] = qHTS assay to identify small molecule antagonists of the glucocorticoid receptor (GR) signaling pathway - cell viability counter screen (AID 720693); also: nearly all actives have a fitted effect of over 55% in size
[11] = qHTS assay for identifying genotoxic compounds that show differential cytotoxicity against isogenic chicken DT40 cell lines with known DNA damage response pathways - Rev3 mutant cell line (AID 743014); also: nearly all actives have a fitted effect of over 55% in size
[12] = qHTS assay for identifying genotoxic compounds that show differential cytotoxicity against isogenic chicken DT40 cell lines with known DNA damage response pathways - Rad54/Ku70 mutant cell line (AID 743015); also: nearly all actives have a fitted effect of over 60% in size
[13] = qHTS assay to identify small molecule antagonists of the androgen receptor (AR) signaling pathway - cell viability counter screen (AID 743033; also: nearly all actives have a fitted effect of over 45% in size)
[14] = qHTS assay to identify small molecule antagonists of the androgen receptor (AR) signaling pathway using the MDA cell line - cell viability counter screen (AID 743041; also: nearly all actives have a fitted effect of over 45% in size)
How it was run: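 Using the breast carcinoma line MDA-kb2 AR-luc, test chemicals were co-incubated with R1881 for 16 h; CellTiter-Fluor reagent, added at 15.5 h, provided a fluorescence measure of live cells.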

[15] = target: Androgen receptor (Homo sapiens) (UniProt P10275); assay: qHTS assay to identify small molecule agonists of the androgen receptor (AR) signaling pathway (AID 743036; active = well fitted activation curve with a large enough effect in the signal ratio in the repeat runs, with a control signal flat, not every such curve was filed as active; the % refers to the signal ratio)
How it was run: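 Following a 4 h settling period, AR-UAS-bla HEK293 cells were dosed with compounds for 16 h at 37C. A 2 h room-temperature incubation with LiveBLAzer B/G FRET substrate preceded the fluorescence measurement.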

[16] = target: Androgen receptor (Homo sapiens) (UniProt P10275); assay: qHTS assay to identify small molecule agonists of the androgen receptor (AR) signaling pathway using the MDA cell line (AID 743040; also: nearly all actives have a fitted effect of over 20% in size)
How it was run: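 Stable MMTV-luciferase reporter in MDA-kb2 cells; note the promoter carries GR as well as AR response elements. 16 h compound treatment, 37C, 0% CO2; ONE-Glo luminescence endpoint.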

[17] = target: Androgen receptor (Homo sapiens) (UniProt P10275); assay: qHTS assay to identify small molecule antagonists of the androgen receptor (AR) signaling pathway using the MDA cell line (AID 743042; also: nearly all actives have a fitted effect of over 55% in size)
How it was run: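 Antagonist mode: compounds plus R1881 agonist added to MDA-kb2 AR-luc cells, incubated 16 h at 37C. Luciferase reporter luminescence quantified, with multiplexed CellTiter-Fluor readout for cell viability.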

[18] = qHTS assay for identifying genotoxic compounds that show differential cytotoxicity against isogenic chicken DT40 cell lines with known DNA damage response pathways - wild type cell line (AID 743012); also: nearly all actives have a fitted effect of over 60% in size
How it was run: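 Viability of DNA repair-proficient chicken DT40 cells was assessed by CellTiter-Glo luminescence following 40 h compound exposure at 37 C/5% CO2.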

[19] = target: Androgen receptor (Homo sapiens) (UniProt P10275); assay: qHTS assay to identify small molecule antagonists of the androgen receptor (AR) signaling pathway (AID 743035; active = well fitted inhibition curve with a large enough effect in the signal ratio in the repeat runs, not every such curve was filed as active; the % refers to the signal ratio)
How it was run: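 Reporter HEK293 cells were exposed to compounds and R1881 overnight (16 h, 37C); beta-lactamase activity was then quantified by FRET fluorescence.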

[20] = target: Glucocorticoid receptor (Homo sapiens) (UniProt P04150); assay: qHTS assay to identify small molecule antagonists of the glucocorticoid receptor (GR) signaling pathway (AID 720692; active = well fitted inhibition curve with a large enough effect in the signal ratio in the repeat runs, not every such curve was filed as active; the % refers to the signal ratio)
How it was run: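 In a 1536-well cell format, compounds were added 4 h after seeding GR-bla HeLa cells, together with dexamethasone at 5 nM final; reporter activity was measured by FRET-substrate fluorescence following 18 h at 37 C.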
% is scaled to controls: 0 for no effect and ±100 for the full control effect.

Sequence of Glucocorticoid receptor (Homo sapiens) (P04150 whole entry, looked up): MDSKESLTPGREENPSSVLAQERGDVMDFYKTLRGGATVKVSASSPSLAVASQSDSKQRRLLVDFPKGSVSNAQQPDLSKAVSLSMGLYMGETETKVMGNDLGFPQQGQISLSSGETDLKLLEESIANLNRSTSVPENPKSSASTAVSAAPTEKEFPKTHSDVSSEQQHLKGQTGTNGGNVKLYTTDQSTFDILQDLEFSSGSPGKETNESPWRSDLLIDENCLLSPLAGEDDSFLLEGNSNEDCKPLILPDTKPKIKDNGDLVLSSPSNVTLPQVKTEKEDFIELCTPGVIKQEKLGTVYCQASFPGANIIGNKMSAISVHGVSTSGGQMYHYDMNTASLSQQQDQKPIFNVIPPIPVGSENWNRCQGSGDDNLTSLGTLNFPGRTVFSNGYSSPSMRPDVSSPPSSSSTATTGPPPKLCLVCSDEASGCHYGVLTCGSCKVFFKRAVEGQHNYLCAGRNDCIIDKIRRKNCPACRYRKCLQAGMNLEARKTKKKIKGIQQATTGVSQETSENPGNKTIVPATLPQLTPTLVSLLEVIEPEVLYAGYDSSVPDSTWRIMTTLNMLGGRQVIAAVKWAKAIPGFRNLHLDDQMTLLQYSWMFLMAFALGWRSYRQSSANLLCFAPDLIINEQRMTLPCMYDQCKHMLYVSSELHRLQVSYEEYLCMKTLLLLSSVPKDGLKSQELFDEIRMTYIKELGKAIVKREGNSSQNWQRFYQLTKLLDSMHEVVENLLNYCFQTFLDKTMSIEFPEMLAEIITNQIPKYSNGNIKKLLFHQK
Sequence of Androgen receptor (Homo sapiens) (P10275 whole entry, looked up): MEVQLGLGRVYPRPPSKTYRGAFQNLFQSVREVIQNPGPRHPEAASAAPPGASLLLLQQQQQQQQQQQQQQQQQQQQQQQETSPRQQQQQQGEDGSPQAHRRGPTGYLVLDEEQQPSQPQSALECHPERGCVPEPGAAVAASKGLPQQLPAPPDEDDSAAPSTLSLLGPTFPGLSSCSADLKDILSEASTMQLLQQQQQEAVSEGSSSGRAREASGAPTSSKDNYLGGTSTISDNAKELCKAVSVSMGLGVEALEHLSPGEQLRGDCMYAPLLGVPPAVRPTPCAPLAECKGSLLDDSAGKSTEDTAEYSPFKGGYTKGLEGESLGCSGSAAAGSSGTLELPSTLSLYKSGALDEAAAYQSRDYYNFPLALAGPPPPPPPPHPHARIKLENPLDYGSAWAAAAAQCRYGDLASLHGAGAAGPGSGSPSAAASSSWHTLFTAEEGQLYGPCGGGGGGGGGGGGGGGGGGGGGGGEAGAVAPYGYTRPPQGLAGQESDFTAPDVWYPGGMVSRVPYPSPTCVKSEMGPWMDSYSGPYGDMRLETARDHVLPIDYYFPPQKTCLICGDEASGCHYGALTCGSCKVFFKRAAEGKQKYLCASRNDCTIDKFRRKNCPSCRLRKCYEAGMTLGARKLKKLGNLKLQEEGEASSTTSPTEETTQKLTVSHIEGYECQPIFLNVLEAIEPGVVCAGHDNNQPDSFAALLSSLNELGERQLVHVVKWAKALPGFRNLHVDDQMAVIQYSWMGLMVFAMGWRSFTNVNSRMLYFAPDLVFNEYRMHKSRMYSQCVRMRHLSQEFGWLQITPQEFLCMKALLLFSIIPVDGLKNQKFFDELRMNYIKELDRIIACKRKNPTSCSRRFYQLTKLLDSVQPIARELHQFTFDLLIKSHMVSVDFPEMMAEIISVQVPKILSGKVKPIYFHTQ

Cc1cccc2nccnc12
inactive: outcome [1] | outcome [2] | outcome [3] | outcome [4] | outcome [5] | outcome [6] | outcome [7] | outcome [8] | Potency [9] | outcome [10] | Potency [11] | Potency [12] | Potency [13] | Potency [14]

Cc1cc(Cl)c(C)cc1Cl
inactive: outcome [1] | outcome [2] | outcome [3] | outcome [4] | outcome [5] | outcome [6] | outcome [7] | outcome [8] | Potency [9] | outcome [10] | Potency [11] | Potency [12] | Potency [13] | outcome [15] | outcome [16] | Potency [14] | Potency [17]

C=COCCOCCOCCOC=C
inactive: outcome [1] | outcome [2] | outcome [3] | outcome [4] | outcome [5] | outcome [6] | outcome [7] | outcome [8] | Potency [9] | Potency [18] | Potency [11] | Potency [13] | Potency [19] | outcome [15] | outcome [16] | Potency [14] | Potency [17]

CC(=O)N[C@@H](CCC(=O)O)C(=O)O
inactive: outcome [1] | outcome [2] | outcome [3] | outcome [4] | outcome [5] | outcome [6] | outcome [7] | outcome [8] | Potency [9] | outcome [10] | Potency [18] | Potency [12] | Potency [13] | Potency [14]

CCCCCCCCC1CCC(=O)O1 (centres undefined)
inactive: outcome [1] | outcome [2] | outcome [3] | outcome [4] | outcome [5] | outcome [6] | outcome [7] | outcome [8] | outcome [10] | Potency [18] | Potency [11] | Potency [12] | Potency [13] | Potency [14]
active: Potency [9] 43.6 µM

CC(CC=O)CCCC(C)(C)O (centres undefined)
inactive: outcome [1] | outcome [2] | outcome [3] | outcome [4] | outcome [5] | outcome [6] | outcome [7] | outcome [8] | Potency [9] | outcome [10] | Potency [18] | Potency [12] | Potency [13] | Potency [19] | outcome [15] | outcome [16] | Potency [14] | Potency [17]

C[Si](C)=O
inactive: fluorescence, % of fluorescein [1] 0.04% [at 9.17 µM] | fluorescence, % of fluorescent control [2] -0.225% [at 9.17 µM] | activity change [3] -0.0646% [at 9.17 µM] | fluorescence, % of fluorescent control [4] -0.414% [at 9.17 µM] | fluorescence, % of Rose Bengal [5] -0.0951% [at 9.17 µM] | fluorescence, % of fluorescent control [6] -0.0659% [at 9.17 µM] | fluorescence, % of fluorescein control [7] 0.113% [at 9.17 µM] | fluorescence, % of fluorescent control [8] -0.132% [at 9.17 µM] | activation [9] 1.09% [at 6.9 µM] | viability change, negative = cytotoxic [10] -9.5% [at 7.04 µM] | activity change, negative = cytotoxicity [18] 12.9% [at 8.52 µM] | activity, negative = cytotoxicity [11] -9.66% [at 8.53 µM] | activity change, negative = cytotoxicity [12] 1.94% [at 8.55 µM] | activity change, negative = cytotoxicity [13] 2.74% [at 7.04 µM] | viability change, negative = cytotoxic [14] -9.84% [at 8.47 µM]

C=CC(OCC)OCC
inactive: outcome [1] | outcome [2] | outcome [3] | outcome [4] | outcome [5] | outcome [6] | outcome [7] | outcome [8] | outcome [10] | Potency [18] | Potency [11] | Potency [12] | Potency [13] | Potency [14]

CC(C)C(=O)OCCc1ccccc1
inactive: outcome [1] | outcome [2] | outcome [3] | outcome [4] | outcome [5] | outcome [6] | outcome [7] | outcome [8] | outcome [10] | Potency [18] | Potency [11] | Potency [12] | Potency [13] | Potency [14]

CC1(CO)CN(c2ccccc2)NC1=O (centres undefined)
inactive: outcome [1] | outcome [2] | outcome [3] | outcome [4] | outcome [5] | outcome [6] | outcome [7] | outcome [8] | outcome [10] | Potency [18] | Potency [11] | Potency [12] | Potency [13] | Potency [19] | outcome [16] | Potency [14] | Potency [17]

c1ccc2c(c1)ccc1c3ccccc3ccc21
inactive: outcome [1] | outcome [2] | outcome [3] | outcome [4] | outcome [5] | outcome [6] | outcome [7] | outcome [8] | outcome [10] | Potency [18] | Potency [11] | Potency [12] | Potency [13] | Potency [14]

CC1=CCC(C(C)C)=CC1
inactive: outcome [1] | outcome [2] | outcome [3] | outcome [4] | outcome [5] | outcome [6] | outcome [7] | outcome [8] | outcome [10] | Potency [11] | Potency [12] | Potency [13] | Potency [14]

Cc1cc2cc3c(C)cc(=O)oc3c(C)c2o1
inactive: fluorescence, % of fluorescein [1] 0.0223% [at 18.6 µM] | fluorescence, % of fluorescent control [2] 1.37% [at 18.6 µM] | activity change [3] -0.0015% [at 18.6 µM] | fluorescence, % of fluorescent control [4] 0.147% [at 18.6 µM] | fluorescence, % of Rose Bengal [5] -0.0947% [at 18.6 µM] | fluorescence, % of fluorescent control [6] 1.64% [at 18.6 µM] | fluorescence, % of fluorescein control [7] -0.0028% [at 18.6 µM] | fluorescence, % of fluorescent control [8] 1.96% [at 18.6 µM] | outcome [10] | Potency [18] | Potency [11] | Potency [12] | Potency [13] | Potency [14]

O=C(O)C(=O)Cc1ccccc1
inactive: outcome [1] | outcome [2] | outcome [3] | outcome [4] | outcome [5] | outcome [6] | outcome [7] | outcome [8] | outcome [20] | Potency [18] | Potency [11] | Potency [12] | Potency [13] | Potency [19] | outcome [15] | outcome [16] | Potency [14] | Potency [17]
